The results in this text go back to PubChem BioAssay (NCI).

Some test systems named below: T-47D breast; BT-549 breast; MDA-MB-435 melanoma; SW-620 colon; MCF7 breast; HCT-116 colon; HCC-2998 colon; KM12 colon.
What all share (assay): NCI-60 one-dose screen, 48 h (100 = growth as untreated, 0 = no growth, -100 = all killed)
Common to all, as to conditions: 10 µM unless noted

The panel holds about 83,000 compounds, 20% with a hit somewhere; the sample as a whole holds those more often.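 In brief: 96-well plates, 48 h treatment, single concentration, percent growth endpoint.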 A number with no mark means an inactive call. Active and inactive are the calls of the source. The calls were made as follows: active = growth percent below 10; inactive = the rest.

With `O=C(NCc1cccc(CNC(=O)Nc2nc3ccccc3[nH]2)c1)Nc1nc2ccccc2[nH]1`, the growth was 15.9% with T-47D breast; 29.3% in the experiment with BT-549 breast; -74.9% (active) in the experiment with MDA-MB-435 melanoma; -41.6% (active) in the experiment with SW-620 colon; -43.7% (active) with MCF7 breast; -82.4% (active) in the experiment on HCT-116 colon. Further, the growth is 17.9% in the experiment on HCC-2998 colon and -41.9% (active) in the experiment with KM12 colon.

As to `COc1cc2c(c(OC)c1OC)C(=O)CC(c1cccc(NC(=O)c3ccc(C#N)cc3)c1)O2` (stereo not given), the growth in the experiment on T-47D breast is 8.42% (active); in the experiment with BT-549 breast, 43.7%; in the experiment with MDA-MB-435 melanoma, 74%; in the experiment on SW-620 colon, 95.9%; with MCF7 breast it was 65.6%; with HCT-116 colon, 62%. In addition, the values for the growth with HCC-2998 colon and in the experiment with KM12 colon were 101% and 70.9%, respectively.

For `Cc1ccc(S(=O)(=O)OCCCOS(=O)(=O)c2ccc(C)cc2)cc1`, the growth in the experiment on T-47D breast is 99.3%; in the experiment on BT-549 breast it was 96.2%; in the experiment with MDA-MB-435 melanoma it was 101%; in the experiment on SW-620 colon, 103%; in the experiment on MCF7 breast it was 91.2%; in the experiment with HCT-116 colon, 94.1%. For the same compound, the growth was 99.7% in the experiment on HCC-2998 colon and 99.1% with KM12 colon.

As for `CN(C)CCCC1(c2ccc(F)cc2)OCc2cc(-c3ccc4cc[nH]c4c3)ccc21` (stereo not given), the growth with T-47D breast was 75.8%; in the experiment with BT-549 breast it was 87.7%; with MDA-MB-435 melanoma, 14.7%; with SW-620 colon it was 17.2%; with MCF7 breast, -4.23% (active); in the experiment on HCT-116 colon, -12.2% (active). The values for the growth in the experiment with HCC-2998 colon and in the experiment with KM12 colon were -61.6% (active) and 0.464% (active), respectively.

With `CCN(CC)CCCOc1ccc2ncnc(Nc3ccc(Oc4cccc(C(F)(F)F)c4)c(Cl)c3)c2c1`, the growth in the experiment with T-47D breast was 18.7%; with BT-549 breast it was 81.4%; in the experiment with MDA-MB-435 melanoma, -85.7% (active); with SW-620 colon, -87% (active); in the experiment on MCF7 breast, -45.2% (active); in the experiment with HCT-116 colon, -10.1% (active). Besides, the growth with HCC-2998 colon was -85.4% (active); in the experiment with KM12 colon, -24.3% (active).

As to `N#C/C(=C\C=C\c1ccc(-c2cc(Cl)ccc2Cl)o1)c1nc2ccccc2s1`, the growth in the experiment with T-47D breast is 84.8%; in the experiment on BT-549 breast it was 104%; with MDA-MB-435 melanoma, 102%; in the experiment with SW-620 colon it was 98.1%; in the experiment on MCF7 breast, 83.3%; in the experiment on HCT-116 colon, 96.6%. Also, the growth in the experiment on HCC-2998 colon is 102%; with KM12 colon, 106%.

`COc1cc(/C=C2\CN(S(=O)(=O)c3ccccc3)C/C(=C\c3cc(CN4CCCCC4)c(O)c(OC)c3)C2=O)cc(CN2CCCCC2)c1O`: the growth is 89.2% in the experiment on T-47D breast; -39.9% (active) in the experiment on BT-549 breast; -88.6% (active) in the experiment with MDA-MB-435 melanoma; -74.5% (active) with SW-620 colon; -51.9% (active) in the experiment with MCF7 breast; -67.4% (active) with HCT-116 colon. In addition, the growth was -68% (active) in the experiment on HCC-2998 colon and -87.1% (active) in the experiment with KM12 colon.

In the case of `COc1ccc(NC(=O)Nc2ccc(OCCCCCC(=O)NO)cc2)cc1`, the growth is 107% in the experiment on T-47D breast; 99.5% in the experiment on BT-549 breast; 94% in the experiment with MDA-MB-435 melanoma; 99.7% in the experiment with SW-620 colon; 98.3% in the experiment with MCF7 breast; 92.3% in the experiment with HCT-116 colon. The growth in the experiment with HCC-2998 colon is 110%; in the experiment with KM12 colon, 103%.

Consider `N#CC1CCc2c(c(-c3ccc4nc(N)sc4c3)nc3ccc4[nH]ncc4c23)C1` (stereo not given), for which the growth in the experiment with T-47D breast was 94%; in the experiment with BT-549 breast, 65.5%; in the experiment on MDA-MB-435 melanoma it was -2.8% (active); with SW-620 colon, 39.1%; in the experiment with MCF7 breast, 21.7%; with HCT-116 colon it was 25.6%. The growth with HCC-2998 colon is 48.2%; in the experiment on KM12 colon, 24.4%.

For `Cc1ncc(C(=O)Nc2ccc(CN3CCN(C)CC3)c(C(F)(F)F)c2)cc1C#Cc1cnc(N)c2ncccc12`, the growth in the experiment on T-47D breast was 51.4%; in the experiment on BT-549 breast, 42.4%; in the experiment on MDA-MB-435 melanoma, -66.5% (active); with SW-620 colon, 16.6%; in the experiment with MCF7 breast it was -58.6% (active); with HCT-116 colon, -75.5% (active). Also, the growth is 52.1% in the experiment with HCC-2998 colon and 7.51% (active) with KM12 colon.

Take `C=C(c1ccc(OC)c(/C=C/C(=O)c2ccc3c(c2)OCO3)c1)c1cc(OC)c(OC)c(OC)c1`: the growth is 8.67% (active) with T-47D breast; 12.7% in the experiment with BT-549 breast; 23.2% in the experiment on MDA-MB-435 melanoma; 5.67% (active) in the experiment with SW-620 colon; 16.1% with MCF7 breast; 2.56% (active) in the experiment with HCT-116 colon. Moreover, the growth with HCC-2998 colon was 9.86% (active); with KM12 colon it was 4.46% (active).

For `CC1CCN(C(=O)CCCl)c2ccccc21` (stereo not given), the growth was 121% in the experiment on T-47D breast; 96.3% in the experiment on BT-549 breast; 123% in the experiment on MDA-MB-435 melanoma; 91.3% with SW-620 colon; 97.5% with MCF7 breast; 97.3% in the experiment with HCT-116 colon. Besides, the growth in the experiment on HCC-2998 colon was 86.1%; in the experiment on KM12 colon it was 102%.

Consider `COc1ccc(C[n+]2c3ccccc3n3c4ccc(N)cc4ccc32)c(OC)c1OC`, for which the growth is 5.52% (active) with T-47D breast; 5.31% (active) in the experiment on BT-549 breast; 53.9% in the experiment on MDA-MB-435 melanoma; 82.1% in the experiment with SW-620 colon; 31.9% with MCF7 breast; 71.9% in the experiment with HCT-116 colon. Also, the growth with HCC-2998 colon is 67.9%; with KM12 colon it was 19.9%.

On to `CC(=O)c1ccc(Nc2nccc(-c3ccc4ccccc4c3)n2)cc1`, for which the growth was 88.1% with T-47D breast; 101% with BT-549 breast; 69.1% with MDA-MB-435 melanoma; 98.6% in the experiment on SW-620 colon; 75.8% in the experiment on MCF7 breast; 104% with HCT-116 colon. Also, the growth with HCC-2998 colon was 104%; in the experiment on KM12 colon, 81.8%.

Consider `COc1cc(OC)c(/C=C/C(=O)c2c(O)cc(OC)c(C3CCN(C)CC3)c2OC)c(OC)c1`, for which the growth in the experiment with T-47D breast is -74.5% (active); in the experiment with BT-549 breast, -6.55% (active); in the experiment with MDA-MB-435 melanoma, -87.9% (active); in the experiment on SW-620 colon, -83.8% (active); in the experiment with MCF7 breast, -86.1% (active); in the experiment with HCT-116 colon, -100% (active). Moreover, the growth with HCC-2998 colon was -94.5% (active); with KM12 colon it was -62% (active).
